Bioassay records from PubChem.
Most compounds without a hit are left out; they make up all but 16% or so of the library.
uPA surface inh: qHTS for Inhibitors of Cell Surface uPA Generation | 330,000 compounds, 0.31% hits | Potency, µM (titrated, usually from 38.3 µM), inactives show top-dose activity change, negative = inhibition, most hits filed as inhibitors | cell surface uPA generation assay, qHTS | AID 540303, 2011; active means well fitted inhibition curve with a large enough effect; inconclusive means small, poorly fitted or top-dose-only effect; inactive means no such curve, though single readings can be large or run the other way; tested in mouse RAW 264.7 cells; further: potency means the concentration at half of the fitted maximal effect; on the % scale 0 is the no-effect control and ±100 the full control effect; nearly all actives have a fitted effect of over 55% in size
miR-21 act: qHTS Assay for Modulators of miRNAs and/orActivators of miR-21. HeLa miR-21 FLuc reporter, luciferase, 48 h. Potency, µM (titrated, usually from 38.3 µM), for the others: at the top dose activity change, positive = activation, hits mostly activators. 340,000 tested, under 10 active. AID 2288, 2010;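 further: % of control where 0% means no effect; miR-21 action dims this reporter so a rising signal means less miR-21 action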
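HeLa miR-21-FLuc reporter line, endogenous miR-21; 2000 cells/well in DMEM/10% FBS; compound titration up to ~40uM final, 48 h, 37 degree Celsius; luciferase detection reagent, 15 min lysis, CCD luminescence.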
TDP1 cell noCPT: qHTS for Inhibitors of human tyrosyl-DNA phosphodiesterase 1 (TDP1): qHTS in cells in absence of CPT | DT40 Tdp1-/- hTDP1 cells, no CPT, ATP luminescence, 48 h | Potency, µM (titrated, usually from 46.2 µM), inactives show at the highest dose activity change, negative = growth inhibition, usual class: inhibitors | 420,000 compounds, 15% hits | AID 686978, 2013; further: potency means the concentration at half of the fitted maximal effect; on the % scale 0 is the no-effect control and ±100 the full control effect; nearly all actives have a fitted effect of over 55% in size
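Chicken DT40 Tdp1-/- cells complemented with human TDP1, screened without camptothecin (DMSO vehicle only), 400 cells/well. Compounds pin-transferred, cells incubated at 37 °C for at least 48 hr. Growth read as ATP-dependent luminescence (CellTiter-Glo, 30 min at RT).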
TDP1 block: qHTS Assay for Inhibitors of Tyrosyl-DNA Phosphodiesterase (TDP1). Tyrosyl-DNA phosphodiesterase 1 (Homo sapiens), Q9NUW8. Potency, µM (top dose mostly 130 µM), for the others: at the top dose activity change, negative = inhibition, actives largely listed as inhibitors. recombinant TDP1, AlphaScreen DNA substrate cleavage. 350,000 compounds, 0.28% hits. AID 485290, 2010; further: potency means the concentration at half of the fitted maximal effect; on the % scale 0 is the no-effect control and ±100 the full control effect; nearly all actives have a fitted effect of over 40% in size
Target sequence (Q9NUW8 whole entry, looked up): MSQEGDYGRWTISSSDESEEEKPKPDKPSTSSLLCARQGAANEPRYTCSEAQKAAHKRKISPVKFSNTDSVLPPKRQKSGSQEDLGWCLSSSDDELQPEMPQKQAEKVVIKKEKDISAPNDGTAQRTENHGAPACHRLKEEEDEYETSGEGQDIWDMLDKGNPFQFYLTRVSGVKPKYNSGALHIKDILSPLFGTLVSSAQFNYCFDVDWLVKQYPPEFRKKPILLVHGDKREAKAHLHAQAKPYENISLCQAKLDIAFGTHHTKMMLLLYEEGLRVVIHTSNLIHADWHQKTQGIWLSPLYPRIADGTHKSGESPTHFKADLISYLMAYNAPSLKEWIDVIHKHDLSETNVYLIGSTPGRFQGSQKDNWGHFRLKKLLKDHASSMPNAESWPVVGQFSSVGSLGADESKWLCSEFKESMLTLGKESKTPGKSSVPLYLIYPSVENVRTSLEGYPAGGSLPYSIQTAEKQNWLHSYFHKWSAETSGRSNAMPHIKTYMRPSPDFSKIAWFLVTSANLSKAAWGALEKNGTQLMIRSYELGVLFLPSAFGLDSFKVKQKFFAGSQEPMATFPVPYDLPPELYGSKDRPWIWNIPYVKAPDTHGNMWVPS
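Compounds were preincubated with Tdp1 (1 nM final) for 15 min at room temperature before substrate (15 nM final) started a 5 min reaction; beads (10 ug/ml final) were then added for 10 min before AlphaScreen detection.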
TDP1 cell CPT: qHTS for Inhibitors of human tyrosyl-DNA phosphodiesterase 1 (TDP1): qHTS in cells in presence of CPT. Potency, µM (titrated, usually from 46.2 µM), for the others: at the highest dose activity change, negative = growth inhibition, usual class: inhibitors. chicken DT40 Tdp1-/-;hTDP1 cells + 20 nM CPT, ATP luminescence, 48 h. 420,000 compounds, 12% hits; further: potency means the concentration at half of the fitted maximal effect; on the % scale 0 is the no-effect control and ±100 the full control effect; nearly all actives have a fitted effect of over 55% in size
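Chicken DT40 Tdp1-/- cells stably complemented with human TDP1 were seeded at 400 cells/well in medium containing 20 nM camptothecin, exposed to pin-transferred compounds, and grown at 37 °C for at least 48 hr. Viability was read as ATP luminescence.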
* = called active by the depositor; ? = inconclusive; / = no result given; ! = not active in a repeat; [ ] = another dose, or the depositor's remark. Unless noted, the call rests on the fitted dose curve; in most records, active means well fitted curve in the direction sought with a large enough effect; inconclusive means small, poorly fitted or top-dose-only effect, or another doubt; inactive means no such curve, though single readings can be large; an effect the other way counts as inactive or inconclusive.

SMILES	uPA surface inh	miR-21 act	TDP1 cell noCPT	TDP1 block	TDP1 cell CPT
CCCCCCCC(=O)N/N=C/c1cccnc1	-5%	-1%	-3%	2%	-22%
O=C(CCN1CCOCC1)NCC1COc2ccccc2O1 (stereo not drawn)	0%	-3%	-4%	-8%	0%
CCC1C(c2ccccc2)N(C)C(c2ccccc2)CC1(O)c1ccccc1 (stereo not drawn)	8%	14%	23µM*	4%	?
CCN(CC)S(=O)(=O)c1ccc(S(=O)(=O)N2CCC(C(=O)NC3CCN(Cc4ccccc4)CC3)CC2)cc1	7%	9%	-6%	0%	1%
CN1CCN(NC(=O)c2cc(Br)ccc2Cl)CC1	-2%	-3%	-5%	3%	-14%
COc1ccc(CCNC(=O)c2ccc(CS(=O)(=O)Cc3ccc(C)cc3)o2)cc1OC	/	/	23µM*	/	?
CN1CCN(C(=O)c2cc3c(c(-c4cccc(Br)c4)n2)[C@@H](CCO)N(S(=O)C(C)(C)C)C3)CC1 (stereo partly drawn)	/	/	-13%	/	-4%
CCCOP(=O)(OCCC)c1c([N+](=O)[O-])cc(C(F)(F)F)cc1[N+](=O)[O-]	-11%	18%	18µM*	-1%	?
CC(=O)c1ccc(NC(=O)CSc2nnc(C3CC3)n2C)cc1	-1%	-2%	-6%	10%	4%
CC(C)C(Nc1ccc(S(=O)(=O)N2CCOCC2)cc1[N+](=O)[O-])C(=O)O (stereo not drawn)	6%	1%	-18%	-2%	1%
CC1=C(Nc2ccc(C(=O)O)cc2)C(=O)c2ccccc2C1=O	-13%	0%	?	/	?
Cc1csc2nc(CCNS(=O)(=O)c3cccs3)cn12	4%	-49%	-5%	7%	12%
CC(C)(C)CNC(=O)c1cccc2c1C(=O)c1ccc(N3CCCC3)cc1S2(=O)=O	-7%	/	16µM*	0%	21µM*
COC(=O)CCCC1=CC2=C(c3ccccc3)C(=O)C(C)(OC(=O)C3CCCC3)C(=O)C2=CN1Cc1ccc2c(c1)OCO2 (stereo not drawn)	8%	-5%	?	7%[12.3 µM]	23µM*
CC1CCN(C(C(=O)Nc2ccc(C(C)C)cc2)c2ccc3c(c2)OCO3)CC1 (stereo not drawn)	-17%	-4%	?	6%	?
O=C(c1cccc(S(=O)(=O)N2CCOCC2)c1)N(Cc1ccc(F)cc1)Cc1ccco1	?	-2%	18µM*	5%	?
Cc1ccc(C(=O)c2coc3ccc(O)c(CN4CCN(C)CC4)c23)cc1	4%	-8%	18µM*	8%	13µM*
COc1ccc(Cn2ccnc2SCC(=O)Nc2ccccc2F)cc1	6%	-10%	-12%	9%	-16%
CCOc1cc(Cl)c(NC(=O)CC)cc1OCC	0%	-3%	1%	4%	-2%
COc1ccc(CNC(=O)C2CCN(c3nc4ccccc4[nH]3)CC2)c(OC)c1	/	11%	?	11%	18µM*
O=C(NC(=S)N(Cc1ccccc1)Cc1ccccc1)C1CCCCC1	0%	-1%	23µM*	1%	?
CCN1CCN(Cc2ccc(NC(=O)c3cc(NC(=O)c4cnn(-c5ccccc5)c4N)cc(OC)c3)cc2C(F)(F)F)CC1	-18%	-7%	21µM*	5%	21µM*
CN(CC(=O)Nc1ccc(F)c(F)c1F)c1cnccn1	/	?	/	-1%	/
CC(=O)N(C)c1ccc(NC(=O)/C=C/c2ccccc2Cl)cc1	-6%	-38%	13µM*	3%	?
CCOC(=O)C1CCN(Cc2ccc(OCc3ccccc3)cc2)CC1	-12%	-9%	-14%	/	-24%
SMILES	uPA surface inh	miR-21 act	TDP1 cell noCPT	TDP1 block	TDP1 cell CPT
Cc1ccccc1Nc1c(-c2ccc(Cl)s2)nc2c(C)cccn12	/	-14%	?	0%	?
O=C(O)c1cccc(NC2=C(Cl)C(=O)c3ccccc3C2=O)c1	?	?	13µM*	-2%	12µM*
O=C(CSc1nc2nc[nH]c2c(=O)[nH]1)NC1CCCCC1	7%	-6%	4%	3%	4%
CCOC(=O)c1c(C)[nH]c(C)c1C(=O)CSc1nc2ccccc2c(=O)n1-c1ccc(Cl)cc1	-9%	25%	18µM*	4%	16µM*
CCOc1ccccc1CNC(=O)C1CCN(S(=O)(=O)c2cccc3nonc23)CC1	/	6%	-22%	2%	-26%
Cn1c(-c2ccccc2)cc2ccccc21	-2%	-4%	-23%	/	-23%
COc1ccccc1-c1c(C)nn2c(N3CCC(C(N)=O)CC3)cc(C)nc12	15%	-1%	-14%	4%	-4%
CC1CN(S(=O)(=O)c2cccc(C(=O)Nc3ccccc3N3CCCCC3)c2)CC(C)O1 (stereo not drawn)	3%	/	13µM*	0%	16µM*
Nc1nonc1-n1nnc(C(=O)N/N=C/c2cccnc2)c1-c1cccs1	1%	1%	2%	0%	-14%
COc1ccc(Cl)cc1NS(=O)(=O)c1ccc2c(c1)NC(=O)CCS2	7%	7%	4.6µM*	3%	?
COCc1cc(C)nc2sc(C(=O)Nc3ccc(C(=O)OC)cc3)c(N)c12	8%	-14%	?	/	-26%
CCCc1cc(=O)oc2c(C)c3c(cc12)CN(CCc1ccc(Cl)cc1)CO3	/	-6%	15µM*	7%	6.5µM*
Cc1ccc(-c2cc(C(F)F)nc(S(C)(=O)=O)n2)cc1	-6%	26%	1.3µM*	-5%	0.92µM*
Cc1ccc(CSc2nc3cc(C(=O)NC4CCCC4)ccc3c(=O)n2Cc2ccccc2)cc1	/	0%	?	4%	?
CC(=O)C1=CN(Cc2ccccc2)CCC1=O	-7%	/	-8%	/	-1%
O=C(c1ccc(F)cc1)C1CCN(CCn2c(=O)[nH]c3ccccc3c2=O)CC1	7%	-1%	?	4%	7.3µM*!
COC(=O)N/N=C\c1c(C)nn(-c2ccccc2)c1Cl	-15%	-60%	-11%	3%	10%
O=C1NC2=C(C(=O)OC2)C(c2ccc(OC(F)(F)F)cc2)N1 (stereo not drawn)	-2%	-9%	-1%	/	-1%
CN1CCN(S(=O)(=O)c2ccc(-c3noc(C4CCN(S(C)(=O)=O)CC4)n3)cc2)CC1	/	-5%	-11%	0%	-7%
CCOc1ccc(CNS(=O)(=O)c2ccc3c(c2)CCCN3C(C)=O)cc1OC	/	3%	18µM*	-2%	?
Cc1c(C(=O)Nc2cc(S(=O)(=O)N3CCOCC3)ccc2N2CCN(C)CC2)oc2ccccc12	-2%	2%	18µM*	/	?
CCC(Oc1ccccc1)C(=O)Nc1ccccc1N1CCCC1 (stereo not drawn)	11%	-2%	?	9%	?
Cc1cc(C)cc(OCCCn2ccnc2)c1	4%	-1%	-9%	3%	-11%
